Measurements reported in publication PMC11062922 (Nature Chemical Biology, 2023).
Where two headings read alike, the source gives them in different places.

Assays:
[1] = test system: STK4; details: read-out: apparent Kd, n = 1
[2] = test system: SYK; details: read-out: apparent Kd, n = 1
[3] = compound concentrations:100 nM and 1000 nM (sheet 'Lestaurtinib' of Supplementary Table 1),run:Lestaurtinib_02482_R1,Plate:MR011
[4] = compound concentrations:100 nM and 1000 nM (sheet 'Lestaurtinib' of Supplementary Table 1),run:Lestaurtinib_02482_R2,Plate:MR011
[5] = compound concentrations:100 nM and 1000 nM (sheet 'Lestaurtinib' of Supplementary Table 1),run:Lestaurtinib_02482_R3,Plate:MR011
[6] = compound concentrations:100 nM and 1000 nM (sheet 'Lestaurtinib' of Supplementary Table 1),run:Lestaurtinib_02487_R1,Plate:MR012
[7] = compound concentrations:100 nM and 1000 nM (sheet 'Lestaurtinib' of Supplementary Table 1),run:Lestaurtinib_02496_R1,Plate:MR013
[8] = compound concentrations:100 nM and 1000 nM (sheet 'Lestaurtinib' of Supplementary Table 1),run:Lestaurtinib_02566_R3,Plate:MR014
[9] = compound concentrations:100 nM and 1000 nM (sheet 'Lestaurtinib' of Supplementary Table 1),run:Lestaurtinib_02577_R3,Plate:MR016
[10] = compound concentrations:100 nM and 1000 nM (sheet 'Lestaurtinib' of Supplementary Table 1),run:Lestaurtinib_02584_R1,Plate:MR017
[11] = compound concentrations:100 nM and 1000 nM (sheet 'Lestaurtinib' of Supplementary Table 1),run:Lestaurtinib_02584_R3,Plate:MR017
[12] = compound concentrations:100 nM and 1000 nM (sheet 'Lestaurtinib' of Supplementary Table 1),run:Lestaurtinib_02601_R1,Plate:MR018
[13] = compound concentrations:100 nM and 1000 nM (sheet 'Lestaurtinib' of Supplementary Table 1),run:Lestaurtinib_02601_R2,Plate:MR018
[14] = compound concentrations:100 nM and 1000 nM (sheet 'Lestaurtinib' of Supplementary Table 1),run:Lestaurtinib_02601_R3,Plate:MR018
[15] = compound concentrations:100 nM and 1000 nM (sheet 'Lestaurtinib' of Supplementary Table 1),run:Lestaurtinib_02606_R1,Plate:MR019
[16] = compound concentrations:100 nM and 1000 nM (sheet 'Lestaurtinib' of Supplementary Table 1),run:Lestaurtinib_02606_R2,Plate:MR019
[17] = compound concentrations:100 nM and 1000 nM (sheet 'Lestaurtinib' of Supplementary Table 1),run:Lestaurtinib_02624_R1,Plate:MR020
[18] = compound concentrations:100 nM and 1000 nM (sheet 'Lestaurtinib' of Supplementary Table 1),run:Lestaurtinib_02741_R2,Plate:MR023

Substance: Lestaurtinib
- potency estimated from few doses [1, 3]: 34.5 nM
- potency estimated from few doses [1, 4]: 42.5 nM
- potency estimated from few doses [1, 5]: 38.1 nM
- potency estimated from few doses [1, 6]: 33 nM
- potency estimated from few doses ([1]; compound concentrations:100 nM and 1000 nM (sheet 'Lestaurtinib' of Supplementary Table 1),run:Lestaurtinib_02487_R3,Plate:MR012): 48 nM
- potency estimated from few doses [1, 7]: 39.4 nM
- potency estimated from few doses ([1]; compound concentrations:100 nM and 1000 nM (sheet 'Lestaurtinib' of Supplementary Table 1),run:Lestaurtinib_02496_R3,Plate:MR013): 36.6 nM
- potency estimated from few doses ([1]; compound concentrations:100 nM and 1000 nM (sheet 'Lestaurtinib' of Supplementary Table 1),run:Lestaurtinib_02566_R2,Plate:MR014): 53.6 nM
- potency estimated from few doses [1, 8]: 36.8 nM
- potency estimated from few doses ([1]; compound concentrations:100 nM and 1000 nM (sheet 'Lestaurtinib' of Supplementary Table 1),run:Lestaurtinib_02572_R2,Plate:MR015): 38.4 nM
- potency estimated from few doses ([1]; compound concentrations:100 nM and 1000 nM (sheet 'Lestaurtinib' of Supplementary Table 1),run:Lestaurtinib_02572_R3,Plate:MR015): 51.5 nM
- potency estimated from few doses [1, 9]: 26.1 nM
- potency estimated from few doses [1, 10]: 32.3 nM
- potency estimated from few doses ([1]; compound concentrations:100 nM and 1000 nM (sheet 'Lestaurtinib' of Supplementary Table 1),run:Lestaurtinib_02584_R2,Plate:MR017): 37.7 nM
- potency estimated from few doses [1, 11]: 39.7 nM
- potency estimated from few doses [1, 12]: 47.3 nM
- potency estimated from few doses [1, 13]: 41.1 nM
- potency estimated from few doses [1, 14]: 51.2 nM
- potency estimated from few doses [1, 15]: 38.6 nM
- potency estimated from few doses [1, 16]: 55.6 nM
- potency estimated from few doses [1, 17]: 48.3 nM
- potency estimated from few doses ([1]; compound concentrations:100 nM and 1000 nM (sheet 'Lestaurtinib' of Supplementary Table 1),run:Lestaurtinib_02724_R1,Plate:MR021): 52.4 nM
- potency estimated from few doses ([1]; compound concentrations:100 nM and 1000 nM (sheet 'Lestaurtinib' of Supplementary Table 1),run:Lestaurtinib_02724_R2,Plate:MR021): 41.4 nM
- potency estimated from few doses ([1]; compound concentrations:100 nM and 1000 nM (sheet 'Lestaurtinib' of Supplementary Table 1),run:Lestaurtinib_02724_R3,Plate:MR021): 39.8 nM
- potency estimated from few doses [1, 18]: 36.2 nM
- potency estimated from few doses ([1]; compound concentrations:100 nM and 1000 nM (sheet 'Lestaurtinib' of Supplementary Table 1),run:Lestaurtinib_02748_R2,Plate:MR024): 31.7 nM
- potency estimated from few doses ([1]; compound concentrations:100 nM and 1000 nM (sheet 'Lestaurtinib' of Supplementary Table 1),run:Lestaurtinib_02748_R3,Plate:MR024): 40.9 nM
- potency estimated from few doses ([1]; compound concentrations:100 nM and 1000 nM (sheet 'Lestaurtinib' of Supplementary Table 1),run:Lestaurtinib_02752_R1,Plate:MR025): 51.5 nM
- potency estimated from few doses ([1]; compound concentrations:100 nM and 1000 nM (sheet 'Lestaurtinib' of Supplementary Table 1),run:Lestaurtinib_02752_R2,Plate:MR025): 36.2 nM
- potency estimated from few doses ([1]; compound concentrations:100 nM and 1000 nM (sheet 'Lestaurtinib' of Supplementary Table 1),run:Lestaurtinib_02752_R3,Plate:MR025): 35.9 nM
- potency estimated from few doses ([1]; compound concentrations:100 nM and 1000 nM (sheet 'Lestaurtinib' of Supplementary Table 1),run:Lestaurtinib_02766_R2,Plate:MR027): 45.4 nM
- potency estimated from few doses ([1]; compound concentrations:100 nM and 1000 nM (sheet 'Lestaurtinib' of Supplementary Table 1),run:Lestaurtinib_02768_R1,Plate:MR028): 43.2 nM
- potency estimated from few doses ([1]; compound concentrations:100 nM and 1000 nM (sheet 'Lestaurtinib' of Supplementary Table 1),run:Lestaurtinib_02795_R2,Plate:MR022): 29.7 nM
- potency estimated from few doses ([1]; compound concentrations:100 nM and 1000 nM (sheet 'Lestaurtinib' of Supplementary Table 1),run:Lestaurtinib_02802_R1,Plate:MR029): 34.7 nM
- potency estimated from few doses ([1]; compound concentrations:100 nM and 1000 nM (sheet 'Lestaurtinib' of Supplementary Table 1),run:Lestaurtinib_02896_R1,Plate:MR030): 35.8 nM
- potency estimated from few doses ([1]; compound concentrations:100 nM and 1000 nM (sheet 'Lestaurtinib' of Supplementary Table 1),run:Lestaurtinib_03172_R1,Plate:MR031): 30.6 nM
- potency estimated from few doses ([1]; compound concentrations:100 nM and 1000 nM (sheet 'Lestaurtinib' of Supplementary Table 1),run:Lestaurtinib_03172_R2,Plate:MR031): 38.8 nM
- potency estimated from few doses ([1]; compound concentrations:100 nM and 1000 nM (sheet 'Lestaurtinib' of Supplementary Table 1),run:Lestaurtinib_03172_R3,Plate:MR031): 35.2 nM
- potency estimated from few doses ([1]; compound concentrations:100 nM and 1000 nM (sheet 'Lestaurtinib' of Supplementary Table 1),run:Lestaurtinib_03252_R2,Plate:MR032): 45.6 nM
- potency estimated from few doses ([1]; compound concentrations:100 nM and 1000 nM (sheet 'Lestaurtinib' of Supplementary Table 1),run:Lestaurtinib_03260_R1,Plate:MR033): 38.2 nM
- potency estimated from few doses ([1]; compound concentrations:100 nM and 1000 nM (sheet 'Lestaurtinib' of Supplementary Table 1),run:Lestaurtinib_03260_R2,Plate:MR033): 47.5 nM
- potency estimated from few doses ([2]; compound concentrations:100 nM and 1000 nM (sheet 'Lestaurtinib' of Supplementary Table 1),run:Lestaurtinib_02339_R1,Plate:MR001): 511 nM
- potency estimated from few doses ([2]; compound concentrations:100 nM and 1000 nM (sheet 'Lestaurtinib' of Supplementary Table 1),run:Lestaurtinib_02364_R1,Plate:MR002): 481 nM
- potency estimated from few doses ([2]; compound concentrations:100 nM and 1000 nM (sheet 'Lestaurtinib' of Supplementary Table 1),run:Lestaurtinib_02364_R3,Plate:MR002): 486 nM
- potency estimated from few doses ([2]; compound concentrations:100 nM and 1000 nM (sheet 'Lestaurtinib' of Supplementary Table 1),run:Lestaurtinib_02367_R1,Plate:MR003): 140 nM
- potency estimated from few doses ([2]; compound concentrations:100 nM and 1000 nM (sheet 'Lestaurtinib' of Supplementary Table 1),run:Lestaurtinib_02381_R1,Plate:MR004): 206 nM
- potency estimated from few doses ([2]; compound concentrations:100 nM and 1000 nM (sheet 'Lestaurtinib' of Supplementary Table 1),run:Lestaurtinib_02381_R2,Plate:MR004): 170 nM
- potency estimated from few doses ([2]; compound concentrations:100 nM and 1000 nM (sheet 'Lestaurtinib' of Supplementary Table 1),run:Lestaurtinib_02381_R3,Plate:MR004): 440 nM
- potency estimated from few doses ([2]; compound concentrations:100 nM and 1000 nM (sheet 'Lestaurtinib' of Supplementary Table 1),run:Lestaurtinib_02407_R1,Plate:MR005): 189 nM
- potency estimated from few doses ([2]; compound concentrations:100 nM and 1000 nM (sheet 'Lestaurtinib' of Supplementary Table 1),run:Lestaurtinib_02407_R2,Plate:MR005): 134 nM
- potency estimated from few doses ([2]; compound concentrations:100 nM and 1000 nM (sheet 'Lestaurtinib' of Supplementary Table 1),run:Lestaurtinib_02407_R3,Plate:MR005): 157 nM
- potency estimated from few doses ([2]; compound concentrations:100 nM and 1000 nM (sheet 'Lestaurtinib' of Supplementary Table 1),run:Lestaurtinib_02422_R2,Plate:MR006): 507 nM
- potency estimated from few doses ([2]; compound concentrations:100 nM and 1000 nM (sheet 'Lestaurtinib' of Supplementary Table 1),run:Lestaurtinib_02422_R3,Plate:MR006): 218 nM
- potency estimated from few doses ([2]; compound concentrations:100 nM and 1000 nM (sheet 'Lestaurtinib' of Supplementary Table 1),run:Lestaurtinib_02437_R2,Plate:MR007): 500 nM
- potency estimated from few doses ([2]; compound concentrations:100 nM and 1000 nM (sheet 'Lestaurtinib' of Supplementary Table 1),run:Lestaurtinib_02438_R2,Plate:MR008): 161 nM
- potency estimated from few doses ([2]; compound concentrations:100 nM and 1000 nM (sheet 'Lestaurtinib' of Supplementary Table 1),run:Lestaurtinib_02443_R1,Plate:MR009): 437 nM
- potency estimated from few doses ([2]; compound concentrations:100 nM and 1000 nM (sheet 'Lestaurtinib' of Supplementary Table 1),run:Lestaurtinib_02473_R1,Plate:MR010): 478 nM
- potency estimated from few doses ([2]; compound concentrations:100 nM and 1000 nM (sheet 'Lestaurtinib' of Supplementary Table 1),run:Lestaurtinib_02473_R2,Plate:MR010): 446 nM
- potency estimated from few doses ([2]; compound concentrations:100 nM and 1000 nM (sheet 'Lestaurtinib' of Supplementary Table 1),run:Lestaurtinib_02473_R3,Plate:MR010): 416 nM
- potency estimated from few doses [2, 3]: 523 nM
- potency estimated from few doses [2, 4]: 462 nM
- potency estimated from few doses [2, 5]: 432 nM
- potency estimated from few doses [2, 6]: 598 nM
- potency estimated from few doses ([2]; compound concentrations:100 nM and 1000 nM (sheet 'Lestaurtinib' of Supplementary Table 1),run:Lestaurtinib_02487_R2,Plate:MR012): 495 nM
- potency estimated from few doses [2, 7]: 515 nM
- potency estimated from few doses ([2]; compound concentrations:100 nM and 1000 nM (sheet 'Lestaurtinib' of Supplementary Table 1),run:Lestaurtinib_02496_R2,Plate:MR013): 579 nM
- potency estimated from few doses ([2]; compound concentrations:100 nM and 1000 nM (sheet 'Lestaurtinib' of Supplementary Table 1),run:Lestaurtinib_02566_R1,Plate:MR014): 297 nM
- potency estimated from few doses [2, 8]: 134 nM
- potency estimated from few doses ([2]; compound concentrations:100 nM and 1000 nM (sheet 'Lestaurtinib' of Supplementary Table 1),run:Lestaurtinib_02577_R1,Plate:MR016): 260 nM
- potency estimated from few doses [2, 9]: 149 nM
- potency estimated from few doses [2, 10]: 473 nM
- potency estimated from few doses [2, 11]: 401 nM
- potency estimated from few doses [2, 12]: 420 nM
- potency estimated from few doses [2, 13]: 553 nM
- potency estimated from few doses [2, 14]: 462 nM
- potency estimated from few doses [2, 15]: 388 nM
- potency estimated from few doses [2, 16]: 511 nM
- potency estimated from few doses ([2]; compound concentrations:100 nM and 1000 nM (sheet 'Lestaurtinib' of Supplementary Table 1),run:Lestaurtinib_02606_R3,Plate:MR019): 488 nM
- potency estimated from few doses [2, 17]: 402 nM
- potency estimated from few doses ([2]; compound concentrations:100 nM and 1000 nM (sheet 'Lestaurtinib' of Supplementary Table 1),run:Lestaurtinib_02624_R2,Plate:MR020): 440 nM
- potency estimated from few doses ([2]; compound concentrations:100 nM and 1000 nM (sheet 'Lestaurtinib' of Supplementary Table 1),run:Lestaurtinib_02624_R3,Plate:MR020): 215 nM
- potency estimated from few doses ([2]; compound concentrations:100 nM and 1000 nM (sheet 'Lestaurtinib' of Supplementary Table 1),run:Lestaurtinib_02741_R1,Plate:MR023): 395 nM
- potency estimated from few doses [2, 18]: 396 nM
- potency estimated from few doses ([2]; compound concentrations:100 nM and 1000 nM (sheet 'Lestaurtinib' of Supplementary Table 1),run:Lestaurtinib_02741_R3,Plate:MR023): 236 nM
